Measured values from PubChem BioAssay (NCATS).
Results filed as inconclusive are left out. Activity calls are given as the source filed them. Unless noted, the call rests on the fitted dose curve; in most records, active means well fitted curve in the direction sought with a large enough effect; inconclusive means small, poorly fitted or top-dose-only effect, or another doubt; inactive means no such curve, though single readings can be large; an effect the other way counts as inactive or inconclusive.

Key:
[1] = AP1 Signaling Pathway (AID 357; active means well fitted curve in either direction with a large enough effect, not every such curve was filed as active;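 further: ME-180 reporter cells stimulated with EGF at its EC50 level; on the % scale 0 is the no-effect control and ±100 the full control effect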); details: ME-180 AP-1-bla reporter, EGF-induced, beta-lactamase ratio, 5 h; at 7.69 µM (top of the series) unless noted
In short: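 Cells are seeded overnight, exposed to compound titrations and an EC50 level of EGF for 5 hours at 37 °C, then loaded with CCF4 dye for 2.5 hours. Beta-lactamase activity under the AP-1 element is read as a blue/green ratio.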

[2] = NFAT Signaling Pathway (AID 444; active means well fitted curve in either direction with a large enough effect, not every such curve was filed as active;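 further: carbachol stimulus at about its EC50 of 1 µM final; on the % scale 0 is the no-effect control and ±100 the full control effect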); details: Jurkat NFAT-bla M1, carbachol, beta-lactamase ratio, 5 h; at 7.69 µM (top of the series) unless noted
In short: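 Jurkat cells carrying an NFAT-driven β-lactamase reporter and co-transfected muscarinic M1 receptor were treated with compound plus carbachol (1 uM final, an EC50 level) for 5 h at 37 °C. CCF4 loading followed for 1 h at RT; 460/530 nm ratio gave %activity.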

[3] = molecular target: Glucocorticoid receptor (Homo sapiens) (UniProt P04150); test: GR-GFP Redistribution (AID 450;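 active means compounds whose dose series gives a full or clear partial fitted curve of increased nuclear translocation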; further: potency means the concentration at half of the fitted maximal effect); details: U2OS GR-GFP nuclear translocation, laser cytometry, 2 h
Chain of Glucocorticoid receptor (Homo sapiens) (P04150 whole entry, looked up, the tested form may be a part): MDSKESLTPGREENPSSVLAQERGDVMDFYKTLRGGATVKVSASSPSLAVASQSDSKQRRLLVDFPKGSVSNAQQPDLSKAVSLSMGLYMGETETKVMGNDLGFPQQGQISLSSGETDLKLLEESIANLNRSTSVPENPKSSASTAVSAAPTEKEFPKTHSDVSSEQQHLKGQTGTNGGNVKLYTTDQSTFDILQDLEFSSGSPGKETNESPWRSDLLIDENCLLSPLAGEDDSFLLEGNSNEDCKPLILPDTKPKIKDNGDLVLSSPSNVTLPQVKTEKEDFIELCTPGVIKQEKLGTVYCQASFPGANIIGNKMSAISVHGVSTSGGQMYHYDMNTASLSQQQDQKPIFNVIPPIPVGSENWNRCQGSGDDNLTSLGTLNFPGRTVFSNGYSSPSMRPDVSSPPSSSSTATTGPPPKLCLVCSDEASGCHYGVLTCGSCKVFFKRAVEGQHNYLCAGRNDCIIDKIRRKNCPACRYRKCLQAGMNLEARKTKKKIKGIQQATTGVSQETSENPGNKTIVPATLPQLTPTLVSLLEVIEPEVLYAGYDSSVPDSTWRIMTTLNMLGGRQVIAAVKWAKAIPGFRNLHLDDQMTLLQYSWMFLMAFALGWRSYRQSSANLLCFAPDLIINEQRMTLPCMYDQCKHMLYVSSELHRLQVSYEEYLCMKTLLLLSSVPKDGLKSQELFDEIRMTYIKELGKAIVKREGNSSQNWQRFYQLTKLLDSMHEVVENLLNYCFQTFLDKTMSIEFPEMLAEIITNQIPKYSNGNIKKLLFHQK

[4] = molecular target: Glucocorticoid receptor (Homo sapiens) (UniProt P04150); test: GR-EFC Redistribution (AID 451; calls by dose curve; further: potency means the concentration at half of the fitted maximal effect); details: CHO-K1 GR-EFC translocation, beta-gal luminescence, 2 h
In short: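 CHO-K1 cells stably expressing nuclear-localized β-gal enzyme acceptor and GR fused C-terminally to the enzyme donor fragment; ligand-driven nuclear translocation restores β-gal by complementation. Compounds titrated up to 46 uM final, 2 h at 37 °C; luminescence read.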

[5] = molecular target: 3',5'-cyclic-AMP phosphodiesterase 4B (Homo sapiens) (UniProt Q07343); test: qHTS Assay for Inhibitors of PDE-IV (AID 607; active means well fitted activation curve with a large enough effect in the main read-out, with a control signal flat, not every such curve was filed as active; further: % of control where 0% means no effect)
Chain of 3',5'-cyclic-AMP phosphodiesterase 4B (Homo sapiens) (Q07343 whole entry, looked up): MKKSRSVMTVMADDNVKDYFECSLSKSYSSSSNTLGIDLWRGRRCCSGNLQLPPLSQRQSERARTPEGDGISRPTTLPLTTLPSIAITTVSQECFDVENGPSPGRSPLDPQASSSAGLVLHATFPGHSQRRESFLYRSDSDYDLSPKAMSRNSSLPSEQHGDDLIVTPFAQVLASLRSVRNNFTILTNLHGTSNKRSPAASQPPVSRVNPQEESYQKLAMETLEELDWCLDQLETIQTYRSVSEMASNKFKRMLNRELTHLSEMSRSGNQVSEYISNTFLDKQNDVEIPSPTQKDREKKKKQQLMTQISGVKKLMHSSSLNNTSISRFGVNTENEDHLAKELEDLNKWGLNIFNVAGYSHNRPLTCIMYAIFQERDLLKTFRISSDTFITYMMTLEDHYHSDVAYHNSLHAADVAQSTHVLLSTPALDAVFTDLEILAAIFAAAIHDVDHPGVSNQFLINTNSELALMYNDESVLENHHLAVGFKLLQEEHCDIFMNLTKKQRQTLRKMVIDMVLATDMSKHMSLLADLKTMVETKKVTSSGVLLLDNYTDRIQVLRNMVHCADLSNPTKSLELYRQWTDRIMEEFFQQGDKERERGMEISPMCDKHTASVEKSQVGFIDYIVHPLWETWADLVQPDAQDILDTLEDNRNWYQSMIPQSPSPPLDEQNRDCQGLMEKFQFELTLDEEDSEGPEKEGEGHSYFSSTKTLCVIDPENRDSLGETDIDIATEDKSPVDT
In short: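 Cell-based read-out of cAMP via a modified cyclic nucleotide-gated channel and membrane potential dye (535/590 nm) in HEK293 cells expressing PDE4 endogenously. Compounds tested up to 22.9 uM final; 100 uM RO 20-1724 reference.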

[6] = molecular target: Guanine nucleotide-binding protein G(i) subunit alpha-1 (Homo sapiens) (UniProt P63096); test: qHTS Assay for Inhibitors of RGS12 GoLoco Motif Activity (Green Fluorophore) (AID 879);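 further: 0% = labeled peptide with Gαi1 and full inhibition = labeled peptide alone without protein; negative values mean loss of peptide binding seen as reduced polarization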
Chain of Guanine nucleotide-binding protein G(i) subunit alpha-1 (Homo sapiens) (P63096 whole entry, looked up): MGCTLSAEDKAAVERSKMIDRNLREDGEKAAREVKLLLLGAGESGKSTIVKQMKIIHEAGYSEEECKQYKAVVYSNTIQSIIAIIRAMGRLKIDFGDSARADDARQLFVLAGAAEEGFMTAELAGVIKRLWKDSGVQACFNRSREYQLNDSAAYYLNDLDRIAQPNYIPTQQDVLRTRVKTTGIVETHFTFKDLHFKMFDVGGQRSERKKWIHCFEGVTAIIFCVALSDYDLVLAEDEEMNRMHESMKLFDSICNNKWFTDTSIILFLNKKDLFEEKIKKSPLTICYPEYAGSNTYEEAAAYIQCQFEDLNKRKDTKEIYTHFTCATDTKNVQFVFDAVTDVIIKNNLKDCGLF
In short: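 Fluorescence polarization assay: 50 nM Gαi1 with 10 nM FITC-labeled RGS12 GoLoco peptide in 10 mM Tris pH 7.5, 150 mM NaCl, 0.1 mM GDP, 0.05% NP40, 10 min at room temperature with compound.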

[7] = qHTS Assay for Identification of Small Molecule Antagonists for NFkB Signaling Pathway (AID 895; active means well fitted inhibition curve with a large enough effect in the signal ratio, with a control signal flat, not every such curve was filed as active; the % refers to the signal ratio; further: on the % scale 0 is the no-effect control and ±100 the full control effect)
In short: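 NFkB-bla ME-180 cervical carcinoma cells with beta-lactamase reporter under NFkB response element; compounds added, then TNF alpha at 10 pM final (EC50), 5 h at 37 C. LiveBLAzer substrate 2 h, room temperature; emission 460/530 nm at 405 nm excitation.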

[8] = qHTS Assay for Identification of Small Molecule Agonists for Thrombopoietin (TPO) Signaling Pathway (AID 917); further: on the % scale 0 is the no-effect control and ±100 the full control effect
In short: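 IL-3-dependent murine pro-B Ba/F3 cells, stably transfected with human TPO receptor and GpIIb-promoter luciferase, are incubated 24 hrs at 37 C with test compound and 26 pM TPO; luciferase signal is read after 10 min at room temperature.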

[9] = molecular target: Muscarinic acetylcholine receptor M1 (Rattus norvegicus) (UniProt P08482); test: qHTS Assay for Antagonists of Acetylcholine Muscarinic M1 Receptor: Measurement of IP-One Response (AID 944); further: nearly all actives have a fitted effect of over 75% in size
Chain of Muscarinic acetylcholine receptor M1 (Rattus norvegicus) (P08482 whole entry, looked up): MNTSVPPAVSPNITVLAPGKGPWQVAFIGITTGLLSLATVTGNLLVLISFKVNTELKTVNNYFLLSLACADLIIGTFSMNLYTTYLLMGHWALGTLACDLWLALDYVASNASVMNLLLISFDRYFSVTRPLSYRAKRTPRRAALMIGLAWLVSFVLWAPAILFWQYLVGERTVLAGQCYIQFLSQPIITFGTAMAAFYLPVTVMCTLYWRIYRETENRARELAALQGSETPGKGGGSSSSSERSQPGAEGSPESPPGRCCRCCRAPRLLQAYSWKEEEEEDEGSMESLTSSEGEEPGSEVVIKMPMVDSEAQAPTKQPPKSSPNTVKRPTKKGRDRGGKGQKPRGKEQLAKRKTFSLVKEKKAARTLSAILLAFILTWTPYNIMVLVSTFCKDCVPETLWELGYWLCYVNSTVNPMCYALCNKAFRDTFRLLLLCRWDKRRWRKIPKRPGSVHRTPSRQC
In short: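 Steps: plate transfected CHO-M1 cells overnight; add test compound, 10 min; add carbachol (200 nM, EC80) in stimulation buffer with LiCl; incubate 30 min; add labelled IP1 tracer and anti-IP1 antibody in lysis buffer; read HTRF after 10 min.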

[10] = molecular target: Pyruvate kinase (Leishmania mexicana) (UniProt Q27686); test: qHTS Validation Assay for Inhibitors of Leishmania Mexicana Pyruvate Kinase (AID 945);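 further: 0% = DMSO only neutral control wells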
Chain of Pyruvate kinase (Leishmania mexicana) (Q27686 2-499 E452W): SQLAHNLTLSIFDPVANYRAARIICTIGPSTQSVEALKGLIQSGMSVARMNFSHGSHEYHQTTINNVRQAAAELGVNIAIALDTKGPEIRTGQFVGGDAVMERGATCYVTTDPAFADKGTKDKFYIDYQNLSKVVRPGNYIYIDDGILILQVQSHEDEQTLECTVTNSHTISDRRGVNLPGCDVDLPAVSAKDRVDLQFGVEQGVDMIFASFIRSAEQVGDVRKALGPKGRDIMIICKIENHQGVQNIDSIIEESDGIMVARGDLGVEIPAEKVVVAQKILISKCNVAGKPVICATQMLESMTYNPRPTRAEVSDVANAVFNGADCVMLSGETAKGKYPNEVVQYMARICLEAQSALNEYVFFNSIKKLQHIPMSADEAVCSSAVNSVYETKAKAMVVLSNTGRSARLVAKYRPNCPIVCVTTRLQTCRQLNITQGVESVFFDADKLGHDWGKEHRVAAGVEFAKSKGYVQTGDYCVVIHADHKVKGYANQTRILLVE
In short: (§1)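 Purified LmPYK (E451W mutant, 0.2 nM) was incubated 1 h at room temperature with 0.5 mM PEP and 0.1 mM ADP in 50 mM imidazole pH 7.2, 50 mM KCl, 7 mM MgCl2; ATP formed was read by PKLight luminescence, normalized to DMSO wells.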

[11] = molecular target: Pyruvate kinase PKM (Homo sapiens) (UniProt P14618); test: qHTS Assay for Activators of Human Muscle Pyruvate Kinase (AID 954; active means well fitted curve in the direction sought with a large enough effect, not every such curve was filed as active;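 further: 0% = uninhibited enzyme and -100% = no enzyme or full thiadiazolimine inhibition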)
Chain of Pyruvate kinase PKM (Homo sapiens) (P14618 whole entry, looked up): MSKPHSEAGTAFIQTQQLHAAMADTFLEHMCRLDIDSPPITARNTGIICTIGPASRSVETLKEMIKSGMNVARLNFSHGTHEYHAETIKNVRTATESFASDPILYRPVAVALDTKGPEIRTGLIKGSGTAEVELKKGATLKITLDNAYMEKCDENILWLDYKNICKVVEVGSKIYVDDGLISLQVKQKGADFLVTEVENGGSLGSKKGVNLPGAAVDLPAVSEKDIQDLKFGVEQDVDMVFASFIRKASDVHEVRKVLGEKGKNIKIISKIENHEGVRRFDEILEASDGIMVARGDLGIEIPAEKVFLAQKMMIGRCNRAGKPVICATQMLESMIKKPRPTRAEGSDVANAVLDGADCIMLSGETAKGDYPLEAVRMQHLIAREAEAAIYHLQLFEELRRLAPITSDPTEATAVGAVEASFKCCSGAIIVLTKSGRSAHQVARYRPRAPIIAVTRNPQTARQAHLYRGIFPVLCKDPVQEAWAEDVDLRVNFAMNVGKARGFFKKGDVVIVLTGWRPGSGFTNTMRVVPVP
In short: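 Human PKM2 activity is measured as ATP generation, detected by luciferase-coupled luminescence. The enzyme (0.1 nM) acts on 0.5 mM PEP and 0.1 mM ADP for 1 h at ambient temperature; data are normalized to uninhibited and full-inhibition wells.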

[12] = molecular target: Pyruvate kinase (Leishmania mexicana) (UniProt Q27686); test: qHTS Validation Assay for Activators of Leishmania Mexicana Pyruvate Kinase (AID 959)
In short: as §1

[13] = molecular target: Alpha-galactosidase A (Homo sapiens) (UniProt P06280); test: Counterscreen for Glucocerebrosidase Inhibitors: qHTS Assay for Human alpha-Galactosidase at pH 4.5 (AID 992); further: 0% is about no effect
Chain of Alpha-galactosidase A (Homo sapiens) (P06280 whole entry, looked up): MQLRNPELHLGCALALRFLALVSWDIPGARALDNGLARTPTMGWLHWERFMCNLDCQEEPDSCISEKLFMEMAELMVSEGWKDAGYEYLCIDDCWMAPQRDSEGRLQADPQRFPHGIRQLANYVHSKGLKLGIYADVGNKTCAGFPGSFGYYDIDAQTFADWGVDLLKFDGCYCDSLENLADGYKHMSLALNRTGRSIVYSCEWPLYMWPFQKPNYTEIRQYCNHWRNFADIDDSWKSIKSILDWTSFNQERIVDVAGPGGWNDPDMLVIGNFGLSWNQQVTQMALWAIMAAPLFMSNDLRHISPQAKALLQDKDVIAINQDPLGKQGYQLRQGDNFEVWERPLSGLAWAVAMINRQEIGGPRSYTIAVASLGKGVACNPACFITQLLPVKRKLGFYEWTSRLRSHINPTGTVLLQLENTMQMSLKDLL
In short: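 Quantitative HTS: compounds tested from 0.7 nM up to 77 uM against 2 nM enzyme with 80 uM 4-MU alpha-D-galactopyranoside. The 20 min room-temperature reaction is stopped with 1M NaOH/1M glycine, pH 10.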

[14] = molecular target: alpha-glucosidase (Oryza sativa, rice) (UniProt Q653V4); test: Counterscreen for Glucocerebrosidase Inhibitors: qHTS Assay for Rice alpha-Glucosidase at pH 5.0 (AID 997);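 further: 0% = full activity with enzyme and -100% = basal without enzyme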
In short: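 Rice alpha-glucosidase (4 nM final) with 400 uM 4-methylumbelliferyl-alpha-D-glucopyranoside in citrate buffer pH 5.0, 20 min at room temperature, stopped at pH 10; fluorescence 365/440 nm, compounds 0.7 nM–77 uM, AC50 from Hill fits.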

[15] = molecular target: Cytochrome P450 1A2 (Homo sapiens) (UniProt P05177); test: p450-cyp1a2 (AID 410; calls by dose curve;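 further: -100% = full effect of reference inhibitor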)
Chain of Cytochrome P450 1A2 (Homo sapiens) (P05177 whole entry, looked up): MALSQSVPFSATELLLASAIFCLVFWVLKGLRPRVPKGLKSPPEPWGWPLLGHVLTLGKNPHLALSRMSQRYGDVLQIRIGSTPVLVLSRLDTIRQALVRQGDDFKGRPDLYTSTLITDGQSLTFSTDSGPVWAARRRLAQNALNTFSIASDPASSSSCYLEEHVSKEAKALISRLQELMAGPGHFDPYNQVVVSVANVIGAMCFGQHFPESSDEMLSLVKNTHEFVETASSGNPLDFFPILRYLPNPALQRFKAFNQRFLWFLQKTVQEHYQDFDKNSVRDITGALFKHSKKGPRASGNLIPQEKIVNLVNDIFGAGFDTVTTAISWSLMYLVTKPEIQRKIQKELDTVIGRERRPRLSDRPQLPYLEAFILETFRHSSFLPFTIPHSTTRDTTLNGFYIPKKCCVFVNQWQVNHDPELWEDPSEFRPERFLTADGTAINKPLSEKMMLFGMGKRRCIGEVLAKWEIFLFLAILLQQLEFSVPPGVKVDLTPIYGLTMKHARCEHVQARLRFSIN
In short: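 Inhibition was calculated relative to 57 uM furafylline (full inhibition). The reaction used human CYP1A2 at 20nM with Luciferin-ME at its Km, 100uM, driven by an NADPH-regenerating system for 60 min at room temperature.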

[16] = molecular target: Mitogen-activated protein kinase 10 (Mus musculus) (UniProt Q61831); test: JNK3 AlphaScreen Assay (AID 530; active means well fitted curve in either direction with a large enough effect, not every such curve was filed as active)
In short: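 JNK3 came from HepG2 lysates pre-activated with IL-1beta and TNF-alpha and phosphorylated biotinylated GST-cJun (1-79) at 10 uM ATP, pH 7.6, room temperature. Compounds were titrated. AlphaScreen signal used anti-phospho-cJun (Ser73) antibody.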

[17] = molecular target: Cytochrome P450 3A4 (Homo sapiens) (UniProt P08684); test: qHTS Assay for Activators of Cytochrome P450 3A4 (AID 885); further: nearly all actives have a fitted effect of over 65% in size
Chain of Cytochrome P450 3A4 (Homo sapiens) (P08684 whole entry, looked up): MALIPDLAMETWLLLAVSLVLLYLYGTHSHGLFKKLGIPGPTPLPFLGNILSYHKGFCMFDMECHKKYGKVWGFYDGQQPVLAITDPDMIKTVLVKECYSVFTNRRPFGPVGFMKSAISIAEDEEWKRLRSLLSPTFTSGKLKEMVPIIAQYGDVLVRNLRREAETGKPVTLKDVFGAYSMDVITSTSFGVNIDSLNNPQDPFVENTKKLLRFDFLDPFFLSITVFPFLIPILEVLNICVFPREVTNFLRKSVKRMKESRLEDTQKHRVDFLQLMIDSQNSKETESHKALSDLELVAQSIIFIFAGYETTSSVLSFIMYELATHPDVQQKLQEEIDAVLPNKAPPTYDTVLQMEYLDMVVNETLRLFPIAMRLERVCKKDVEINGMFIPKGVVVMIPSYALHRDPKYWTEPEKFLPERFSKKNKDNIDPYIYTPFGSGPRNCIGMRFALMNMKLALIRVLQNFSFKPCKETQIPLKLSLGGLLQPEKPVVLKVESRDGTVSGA
In short: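 Signal was normalized against complete inhibition by 57 uM ketoconazole. The reaction used 20nM CYP3A4 with 25uM Luciferin-PPXE, 10-min compound preincubation and a 60-min NADPH-supported step at RT.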

[18] = qHTS Assay for Identification of Small Molecule Antagonists for Thrombopoietin (TPO) Signaling Pathway (AID 918); details: TPO-dependent cell signaling reporter, antagonist mode; further: potency means the concentration at half of the fitted maximal effect; nearly all actives have a fitted effect of over 60% in size
In short: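 First, Ba/F3 reporter cells expressing human TPO receptor were held overnight without IL-3. Next, compound and 26 pM TPO were added. After 24 hrs incubation at 37 C, luciferase luminescence under the Glycoprotein IIb promoter was recorded.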

[19] = molecular target: Muscarinic acetylcholine receptor M1 (Rattus norvegicus) (UniProt P08482); test: qHTS Assay for Antagonists of Acetylcholine Muscarinic M1 Receptor: Kinetic Measurement of Intracellular Calcium Response (AID 943);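 further: Fluo-4 calcium signal as peak divided by basal fluorescence over 4 min; nearly all actives have a fitted effect of over 75% in size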
In short: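 Intracellular calcium flux, recorded with Fluo-4 in a kinetic plate reader, served as signal; the response to carbachol at EC80 (100 nM final) was taken as maximal over minimal fluorescence after a 10 min compound pre-incubation in rat M1-CHO cells.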

[20] = Stat Signaling Pathway (AID 446; active means well fitted curve in either direction with a large enough effect, not every such curve was filed as active); details: ME-180 SIE beta-lactamase reporter, IL-6 stimulated, 5 h; at 7.69 µM (top of the series) unless noted
In short: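 Reporter line: ME-180 cervical carcinoma, SIE-beta-lactamase. Treatment: compound with 40 pM IL-6, 5 hrs, 37 C, in low-serum OPTI-MEM with 10 mM HEPES pH 7.3. Detection: 460/530 nm fluorescence.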

[21] = qHTS Assay for Identification of Small Molecule Agonists for Hypoxia Response Element Signaling Pathway (AID 914; active means well fitted activation curve with a large enough effect in the signal ratio, with a control signal flat, not every such curve was filed as active; the % refers to the signal ratio; further: % of control where 0% means no effect); details: ME-180 (cervical carcinoma) HRE-bla reporter, beta-lactamase ratio, CoCl2, 17 h; activation: stronger effect = higher value
In short: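 AC50 values come from titration-series %Activity, taken as the 460/530nm ratio of CCF4 fluorescence (excitation 405nm). CellSensor HRE-bla ME-180 cells were treated 17 hours at 37 C with compound plus an EC50 level of CoCl2.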

CO/N=C(\C(=O)N[C@@H]1C(=O)N2C(C(=O)O)=C(CSc3nc(=O)c(O)nn3C)CS[C@@H]12)c1csc(N)n1
active: Potency [12] 25.1 µM
inactive: activity change, negative = inhibition [1] -11.1% [at 38 µM] | activity change, negative = inhibition [2] 4.37% [at 38 µM] | Potency [3] > 46 µM | Potency [4] > 46 µM | Potency [5] | outcome [6] | Potency [7] | outcome [8] | Potency [9] | outcome [10] | outcome [11] | outcome [13] | Potency [14]

COc1cc2nc(N3CCN(C(=O)OCc4ccccc4)[C@H](C(=O)NC(C)(C)C)C3)nc(N)c2cc1OC
inactive: activity change, negative = inhibition [1] -7.79% [at 38 µM] | Potency [15] | activity change, negative = inhibition [2] 3.46% [at 38 µM] | Potency [3] > 46 µM | Potency [16] | Potency [5] | outcome [6] | Potency [17] | Potency [7] | Potency [9] | outcome [10] | outcome [11] | Potency [14]
active: Potency [18] 12.6 µM

Nc1nc(Cl)nc2c1ncn2[C@@H]1O[C@@H](COP(=O)(O)OP(=O)(O)OP(=O)(O)O)[C@@H](O)[C@H]1O
inactive: activity change, negative = inhibition [1] 18.9% [at 38 µM] | activity change, negative = inhibition [2] 9.46% [at 38 µM] | Potency [3] > 46 µM | Potency [16] | Potency [5] | outcome [6] | Potency [7] | Potency [19] | Potency [9] | outcome [11] | Potency [14]

COc1ccc(CCN(C)CCC[C@@](C#N)(c2cc(OC)c(OC)c(OC)c2)C(C)C)cc1OC
inactive: activity change, negative = inhibition [1] 2.08% [at 38 µM] | activity change, negative = inhibition [2] -29.4% [at 38 µM] | activity, negative = inhibition [20] -12.4% [at 38 µM] | Potency [3] > 46 µM | Potency [4] > 46 µM | outcome [6] | outcome [8] | Potency [9] | outcome [10] | outcome [11] | Potency [14]

OC[C@@H]1O[C@@H](n2cnc3c(NC4CCCCC4)ncnc32)[C@@H](O)[C@H]1O
inactive: activity change, negative = inhibition [1] -12.8% [at 38 µM] | Potency [15] | activity change, negative = inhibition [2] 1.85% [at 38 µM] | Potency [3] > 46 µM | Potency [4] > 46 µM | Potency [5] | outcome [6] | Potency [7] | activation [21] -22.9% | Potency [9] | outcome [11] | Potency [14]
